We go through five compounds from PubChem BioAssay.

The source made the active and inactive calls.

One assay has as its target Albumin (Bos taurus) (UniProt P02769). Briefly: bovine serum albumin binders on microarray, profiling panel, artefact control for SMM control protein annotation, biochemical, small-molecule microarray, Alexa647 label, 635/667 nm fluorescence (AID 1118).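 Note: score merges 667 nm emission intensity and signal-to-noise per printed compound spot.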 The settings on record: BSA-A647 binding, fluorescence 635 nm, higher = more signal.
A short description of assay [1]: small-molecule microarray binders of probe aXIP, primary screen, biochemical, NeuroSMM set, 635/667 nm fluorescence (AID 1119).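 Note: probe is the protein aXip251-270 applied at 1 µg/mL to compound-printed slides; binding of probe to printed compounds measured as 667 nm fluorescence plus signal to noise.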 The settings on record: higher = more signal, called active from +8 up or from −8 down.
Assay [2] in a line: small-molecule binders of probe aNOTCH3, primary screen, biochemical, small-molecule microarray, 635/667 nm fluorescence (AID 1120).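 Note: probe is a biotin-tagged antibody raised against NOTCH3 rather than NOTCH3 protein; score merges spot fluorescence near 667 nm with spot signal to noise.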 The note with it: higher = more signal.
Assay [3] can be described thus: small-molecule binders of probe aNOTCH2, primary screen, biochemical, small-molecule microarray, 635/667 nm fluorescence (AID 1121).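 Note: score merges feature fluorescence read at 667 nm with its signal to noise.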 The settings on record: higher = more signal.
Assay [4] concerns the target Carbonic anhydrase 2 (Homo sapiens) (UniProt P00918). Briefly: CAII small-molecule binders, profiling panel, biochemical, small-molecule microarray, Alexa647-labelled CAII (AID 1122). The settings on record: CAII-A647 binding fluorescence, higher = more signal.
Assay [5] in a line: COS7 lysate on small-molecule microarray, probe aHis, 635 nm (AID 1123).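 Note: z-score combines 667nm fluorescence intensity with signal-to-noise per printed compound spot.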 The settings on record: COS7 cell lysate, fluorescence, higher = more signal.
Assay [6] is described as follows: compound binding in COS7 lysate, probe aLAP1, primary screen, cell lysate, small-molecule microarray (AID 1124).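 Note: lysate comes from COS7 cells expressing LAP1 and is applied at 0.3 µg/mL; score merges spot fluorescence near 667 nm with signal-to-noise over triplicate slides.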 The note with it: probe aLAP1, fluorescence, higher = more signal.
The subject of a further assay is Sam68 (KHDRBS1). Description: Sam68 small-molecule binders, primary screen, biochemical, small-molecule microarray, 635 nm fluorescence (AID 1125).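 Note: score merges 667 nm channel intensity with signal to noise over triplicate slides.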 The note with it: small-molecule microarray binding, higher = more signal.
Assay [7] has as its system Chordin-like protein 2 (CHRDL2). Description: CHRDL2 small-molecule binders, primary screen, biochemical, small-molecule microarray, 635 nm fluorescence (AID 1126).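 Note: printed compound slides probed with Chrdl2 protein at 4 µg/mL for 1 h at 4 C; score merges 667 nm emission intensity with signal to noise over three replicate slides.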 The note with it: small-molecule microarray binding, fluorescence 635 nm; higher = more signal.
Assay [8] concerns the target Concanavalin-A (Canavalia ensiformis) (UniProt P02866). Briefly: ConA small-molecule binders, primary screen, artefact control for SMM control protein annotation, biochemical, small-molecule microarray, Alexa647 label, 635 nm (AID 1127).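 Note: z combines 667 nm emission intensity with signal-to-noise across three replicate slides.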 The note with it: ConA-A647 binding fluorescence, higher = more signal.
The nature of assay [9]: anti-His antibody binders, primary screen, artefact control for SMM control protein annotation, biochemical, small-molecule microarray, 635 nm fluorescence (AID 1128).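 Note: score merges feature fluorescence with signal-to-noise for each printed compound spot.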 The note with it: anti-His Alexa647 antibody binding, higher = more signal.
The subject of assay [10] is Human papillomavirus type 1a E7 protein (residues 1-88). Briefly: HPV1a E7 small-molecule binders, primary screen, biochemical, small-molecule microarray, residues 1-88, 635 nm (AID 1129). The note with it: small-molecule microarray binding, fluorescence 635 nm; higher = more signal.
Assay [11] addresses Focal adhesion kinase 1 (Homo sapiens) (UniProt Q05397). Description: small-molecule microarray binders of FAK, primary screen, biochemical, 635/667 nm fluorescence, BSA, DTT (AID 1130).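 Note: composite of spot emission at 667 nm and signal to noise over triplicate slides.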 The note with it: PTK2 binding, 635 nm fluorescence, higher = more signal.
Assay [12] relates to Fibrinogen (Alexa647-labelled). Briefly: fibrinogen binders on compound microarrays, profiling panel, artefact control for SMM control-protein annotation, biochemical, small-molecule microarray, 635/667 nm fluorescence (AID 1131).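 Note: z-score merges 667 nm fluorescence with per-spot signal-to-noise over triplicate slides.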 The settings on record: fibrinogen-A647 binding fluorescence, higher = more signal.
In assay [13] the target is Follistatin (Homo sapiens) (UniProt P19883). Briefly: follistatin binders on small-molecule microarrays, primary screen, biochemical, small-molecule microarray, 635/667 nm fluorescence (AID 1132). The note with it: FST binding, 635 nm fluorescence, higher = more signal.
Assay [14] addresses Fibroblast growth factor 2 (Homo sapiens) (UniProt P09038). Briefly: FGF2 binders on small-molecule microarrays, primary screen, biochemical, small-molecule microarray, 635/667 nm fluorescence (AID 1133). The settings on record: small-molecule microarray binding, FGF2, fluorescence 635/667; higher = more signal.
The nature of assay [15]: mitochondrial membrane potential change in A549 cells, profiling panel, cell-based, JC-1 fluorescence, basal, 24 h, 100 nL (AID 1138).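 Note: A549 lung adenocarcinoma cells under basal conditions with no added stimulus; test concentration not given here.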 The note with it: higher = more signal.
Another assay relates to Lefty1. Description: Lefty1 binders on small-molecule microarrays, primary screen, biochemical, small-molecule microarray, 635/667 nm fluorescence (AID 1139). The settings on record: small-molecule microarray binding, fluorescence 635/667; higher = more signal.
Assay [16] has as its system wheat germ agglutinin (Triticum aestivum), Alexa647-labelled. Briefly: wheat germ agglutinin binders on compound microarrays, profiling panel, artefact control for SMM control-protein annotation, biochemical, small-molecule microarray, 635/667 nm fluorescence (AID 1140).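 Note: score merges 667 nm feature emission with signal to noise over triplicate slides.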 The settings on record: WGA-A647 binding, 635 nm fluorescence, higher = more signal.
Assay [17] addresses Luciferin 4-monooxygenase (Photinus pyralis) (UniProt P08659). Description: firefly luciferase enzyme inhibitors, primary screen, biochemical, luminescence, purified enzyme, 2006 set (AID 1141).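 Note: cell-free assay with purified firefly luciferase at 100 ng per well in PBS; test concentration not given here.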 The note with it: SteadyGlo luminescence, 30 min, higher = more signal, called active from +8 up or from −8 down.

Focal adhesion kinase 1 (Homo sapiens), sequence (Q05397 whole entry, looked up): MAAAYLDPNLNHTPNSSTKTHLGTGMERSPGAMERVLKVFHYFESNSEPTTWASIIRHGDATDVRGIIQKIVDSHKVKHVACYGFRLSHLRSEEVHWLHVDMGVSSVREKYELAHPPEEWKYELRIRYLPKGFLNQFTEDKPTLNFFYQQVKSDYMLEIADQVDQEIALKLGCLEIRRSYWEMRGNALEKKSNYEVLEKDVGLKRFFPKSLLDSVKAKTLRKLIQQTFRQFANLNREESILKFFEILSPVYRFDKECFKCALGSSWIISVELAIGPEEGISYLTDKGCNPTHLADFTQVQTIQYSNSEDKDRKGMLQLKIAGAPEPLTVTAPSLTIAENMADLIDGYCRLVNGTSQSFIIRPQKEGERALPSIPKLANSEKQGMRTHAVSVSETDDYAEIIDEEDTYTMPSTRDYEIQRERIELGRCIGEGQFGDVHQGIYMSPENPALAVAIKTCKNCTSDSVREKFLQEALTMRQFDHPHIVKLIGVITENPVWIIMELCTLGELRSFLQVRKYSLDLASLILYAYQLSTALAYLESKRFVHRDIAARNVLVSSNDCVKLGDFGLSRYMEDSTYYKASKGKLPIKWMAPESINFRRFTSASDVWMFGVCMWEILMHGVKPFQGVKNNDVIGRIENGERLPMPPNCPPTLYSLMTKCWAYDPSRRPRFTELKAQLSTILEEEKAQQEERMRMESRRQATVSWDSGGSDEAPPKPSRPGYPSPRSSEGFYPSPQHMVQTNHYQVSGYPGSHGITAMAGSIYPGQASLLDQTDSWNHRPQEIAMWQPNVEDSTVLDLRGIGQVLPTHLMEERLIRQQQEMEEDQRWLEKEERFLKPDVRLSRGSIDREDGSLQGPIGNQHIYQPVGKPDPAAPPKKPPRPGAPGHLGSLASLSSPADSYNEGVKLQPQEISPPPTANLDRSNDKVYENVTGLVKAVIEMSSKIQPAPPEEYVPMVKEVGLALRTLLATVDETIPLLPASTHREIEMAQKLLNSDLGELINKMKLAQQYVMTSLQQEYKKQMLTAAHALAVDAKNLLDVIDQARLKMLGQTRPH
Follistatin (Homo sapiens), sequence (P19883 whole entry, looked up): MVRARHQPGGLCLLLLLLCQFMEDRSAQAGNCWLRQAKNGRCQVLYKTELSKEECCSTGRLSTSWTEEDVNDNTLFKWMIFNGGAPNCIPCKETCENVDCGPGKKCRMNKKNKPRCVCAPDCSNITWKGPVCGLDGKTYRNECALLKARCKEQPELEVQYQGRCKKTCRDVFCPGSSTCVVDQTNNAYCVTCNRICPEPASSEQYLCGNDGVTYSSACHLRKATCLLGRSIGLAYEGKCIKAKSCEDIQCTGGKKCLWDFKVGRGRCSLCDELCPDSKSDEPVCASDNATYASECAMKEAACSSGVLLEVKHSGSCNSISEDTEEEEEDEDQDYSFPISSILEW
Fibroblast growth factor 2 (Homo sapiens), sequence (P09038 whole entry, looked up): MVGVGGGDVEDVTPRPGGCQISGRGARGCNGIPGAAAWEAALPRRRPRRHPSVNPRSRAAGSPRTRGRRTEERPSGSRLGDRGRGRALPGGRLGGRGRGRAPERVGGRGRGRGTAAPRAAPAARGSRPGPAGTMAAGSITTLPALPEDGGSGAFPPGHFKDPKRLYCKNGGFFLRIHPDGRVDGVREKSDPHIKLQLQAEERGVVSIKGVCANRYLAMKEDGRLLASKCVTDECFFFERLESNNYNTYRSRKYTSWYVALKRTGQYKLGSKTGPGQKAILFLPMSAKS
Concanavalin-A (Canavalia ensiformis), sequence (P02866 whole entry, looked up): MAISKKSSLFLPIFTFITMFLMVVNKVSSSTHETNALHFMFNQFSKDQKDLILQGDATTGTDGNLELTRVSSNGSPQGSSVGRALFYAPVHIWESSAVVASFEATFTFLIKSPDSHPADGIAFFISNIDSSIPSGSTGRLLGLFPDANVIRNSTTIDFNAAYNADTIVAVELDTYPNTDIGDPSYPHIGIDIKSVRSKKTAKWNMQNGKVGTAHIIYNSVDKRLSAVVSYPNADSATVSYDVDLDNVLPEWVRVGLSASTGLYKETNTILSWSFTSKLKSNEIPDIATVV
Luciferin 4-monooxygenase (Photinus pyralis), sequence (P08659 whole entry, looked up): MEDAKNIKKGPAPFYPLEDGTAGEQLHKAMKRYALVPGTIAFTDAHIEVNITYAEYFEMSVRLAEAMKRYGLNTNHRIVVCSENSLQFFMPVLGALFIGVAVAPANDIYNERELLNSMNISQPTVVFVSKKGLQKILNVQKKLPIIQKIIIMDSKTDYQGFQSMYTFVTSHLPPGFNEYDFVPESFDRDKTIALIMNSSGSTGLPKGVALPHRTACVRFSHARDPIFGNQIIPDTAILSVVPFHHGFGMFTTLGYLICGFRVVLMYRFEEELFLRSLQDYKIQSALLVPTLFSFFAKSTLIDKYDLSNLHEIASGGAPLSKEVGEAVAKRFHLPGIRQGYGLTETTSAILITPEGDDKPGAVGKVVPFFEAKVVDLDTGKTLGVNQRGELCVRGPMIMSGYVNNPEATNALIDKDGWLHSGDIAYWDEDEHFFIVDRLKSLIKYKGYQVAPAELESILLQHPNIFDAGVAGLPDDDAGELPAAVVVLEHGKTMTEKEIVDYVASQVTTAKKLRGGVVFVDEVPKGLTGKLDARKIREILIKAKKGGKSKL
Albumin (Bos taurus), sequence (P02769 whole entry, looked up): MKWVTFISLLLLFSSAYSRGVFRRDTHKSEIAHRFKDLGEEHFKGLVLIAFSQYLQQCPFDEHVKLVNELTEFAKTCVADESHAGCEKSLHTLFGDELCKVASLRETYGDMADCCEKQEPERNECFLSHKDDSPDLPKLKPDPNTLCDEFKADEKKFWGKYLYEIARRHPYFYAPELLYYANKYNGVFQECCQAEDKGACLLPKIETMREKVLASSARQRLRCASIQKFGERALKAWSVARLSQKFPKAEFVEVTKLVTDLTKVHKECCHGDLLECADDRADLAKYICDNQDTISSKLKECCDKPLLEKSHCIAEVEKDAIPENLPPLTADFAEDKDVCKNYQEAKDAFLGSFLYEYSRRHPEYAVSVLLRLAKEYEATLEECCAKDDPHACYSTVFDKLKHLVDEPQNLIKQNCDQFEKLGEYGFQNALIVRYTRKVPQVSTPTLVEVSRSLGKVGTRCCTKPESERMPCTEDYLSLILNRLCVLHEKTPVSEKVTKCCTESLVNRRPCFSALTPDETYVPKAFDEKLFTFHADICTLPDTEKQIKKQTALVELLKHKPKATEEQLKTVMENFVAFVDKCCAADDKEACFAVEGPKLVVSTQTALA

With `C=CCN1C(=O)[C@]2(O[C@H](CCO)[C@@H]([Si](C)(C)c3ccc(OC)cc3)[C@@H]2C)c2cc(N(C=O)c3ccccc3)ccc21`, the composite z-score with Albumin (Bos taurus) was 0.0925; in assay [2], -0.0967; in assay [3] it was -0.0315; in assay [4], 0.561; in assay [5], 0.225; in assay [6], 0.398. Also, the composite z-score is 0.518 with Sam68 (KHDRBS1); -0.0095 in assay [7]; 0.497 in assay [8]; 0.896 in assay [9]; 0.823 in assay [10]; -0.0453 in assay [11]. Besides, the composite z-score was -0.16 in [12]; -0.193 in [13]; -0.129 in assay [14]; 0.148 with Lefty1; 0.792 in [16]. Further, the composite Z-score in assay [1] was 0.111 (inactive). Moreover, the z-score in assay [15] is -1.08; in assay [17], -0.914 (inactive).
As to `CCOC(=O)C[C@H]1[C@H](OC(=O)c2ccc(C(=O)c3ccccc3)cc2)[C@@H](NC(=O)Cc2ccc(OC)cc2)c2cc(OCCCO)ccc2N1C(=O)c1ccc2ccccc2n1`, the composite z-score was 0.701 with Albumin (Bos taurus); -0.0445 in assay [2]; -0.0868 in assay [3]; 0.151 in assay [4]; 1.34 in [5]; 0.493 in assay [6]. The composite z-score in the assay with Sam68 (KHDRBS1) was 1.09; in assay [7], -0.0473; in assay [8], 0.818; in assay [9], 0.325; in [10], 0.727; in assay [11] it was -0.314. The composite z-score in assay [12] is 0.858; in assay [13] it was 0.513; in assay [14], 0.312; in the assay with Lefty1, 0.735; in [16] it was -0.028. Besides, the composite Z-score in assay [1] is 0.0505 (inactive). The results for the z-score in assay [15] and in [17] were 0.842 and -0.849 (inactive), respectively.
For `O=C(NCc1ccccc1)[C@@H]1c2ccccc2C(=O)N(C2Cc3ccccc3C2)[C@H]1c1ccc(CO)cc1`, the composite z-score was 0.0732 with Albumin (Bos taurus); 0.0711 in assay [2]; -0.0249 in assay [3]; 0.767 in assay [4]; 1.35 in assay [5]; 0.0541 in assay [6]. Moreover, the composite z-score in the assay with Sam68 (KHDRBS1) is 0.958; in assay [7] it was -0.357; in assay [8], 0.899; in assay [9], 0.526; in assay [10] it was 1.17; in [11], 0.166. Also, the composite z-score came to 0.299 in assay [12]; 0.957 in assay [13]; 0.892 in [14]; 0.459 in the assay with Lefty1; 1.1 in [16]. Moreover, the composite Z-score in assay [1] was 0.0702 (inactive). For the same compound, the z-score was 0.353 in assay [15] and 0.111 (inactive) in assay [17].
Take `C=CC[C@]1(C(N)=O)COC(c2ccc(OCCCO)cc2)=N1`: the composite z-score is 0.102 in the assay with Albumin (Bos taurus); 0.0831 in assay [2]; -0.104 in assay [3]; 0.903 in [4]; 0.148 in [5]; -0.136 in [6]. The composite z-score in the assay with Sam68 (KHDRBS1) was -0.133; in [7], 0.0919; in assay [8], 0.817; in assay [9] it was 1.07; in [10], 0.017; in assay [11] it was 0.2. For the same compound, the composite z-score in [12] worked out at 0.561; in [13], 0.786; in assay [14], 1.31; in the assay on Lefty1 it was 0.863; in assay [16] it was 0.493. Also, the composite Z-score in assay [1] was 0.0767 (inactive). Further, the z-score was 0.359 in [15] and 0.322 (inactive) in [17].
In the case of `CC(C)=CCCC(C)=CC(O)C1C=CC2C(=O)N(c3ccccc3)C(=O)C2N1Nc1ccc(C(C)C)cc1` (stereo not given), the composite z-score with Albumin (Bos taurus) is 0.792; in assay [2], 0.282; in assay [3] it was 0.0683; in [4], 0.465; in assay [5], 2.32; in assay [6], -0.519. For the same compound, the composite z-score is 1.23 in the assay on Sam68 (KHDRBS1); -1.01 in assay [7]; 1.09 in assay [8]; 0.491 in [9]; 1.22 in [10]; 0.526 in assay [11]. Also, the composite z-score was 0.998 in assay [12]; 1.12 in [13]; -0.373 in assay [14]; 0.262 in the assay with Lefty1; 1.03 in [16]. The composite Z-score in assay [1] was 0.415 (inactive). Moreover, the z-score is 0.0344 in assay [15] and 0.43 (inactive) in assay [17].
